Here are results for 13 compounds from PubChem BioAssay (NCI).

Assay in all cases: NCI-60 one-dose screen, 48 h (100 = growth as untreated, 0 = no growth, -100 = all killed)
What all share (conditions): 10 µM

Assay [1] concerns DU-145 prostate.
In assay [2] the test system is K-562 leukemia.
The test system of assay [3] is MALME-3M melanoma.
Assay [4] relates to MDA-MB-231 breast.
In assay [5] the test system is RXF 393 renal.
Assay [6] concerns SF-268 CNS.
For assay [7], the system named is SF-295 CNS.
The subject of assay [8] is SF-539 CNS.
Assay [9] has as its system UACC-257 melanoma.
For assay [10], the system named is M14 melanoma.

The panel holds about 83,000 compounds, 20% with a hit somewhere; the sample as a whole holds those more often.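 Each cell line was grown in a 96-well plate and treated with one concentration of compound for 48 hours. Values below 10 were considered active.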 A number with no mark means an inactive call. Calls of active or inactive are those of the source.

For `CCC(c1ccc(OC)cc1)C(CC)c1ccc(O)c(CN2CCN(C)CC2)c1` (stereo not given), the growth in assay [1] is 92.4%; in [2] it was 9.45% (active); in assay [3] it was 6.2% (active); in [4], 56.3%; in assay [5] it was 39.3%; in assay [6], 80.6%. For the same compound, the growth was 28.9% in assay [7], 67.4% in assay [8], -5.73% (active) in assay [9] and -19.5% (active) in [10].

As for `Cc1ccc(NCCN(C)CC(C)O)c2c(=O)c3ccc(Cl)cc3sc12` (stereo not given), the growth in assay [1] was 59.7%; in assay [2], -61.2% (active); in assay [3], -24.2% (active); in assay [4], -16.4% (active); in [5], 22.9%; in assay [6] it was 58.4%. In addition, the growth was 82.6% in assay [7], 81.5% in assay [8], 24.7% in [9] and -74.7% (active) in [10].

With `COc1ccc(C(=O)N2C=Cc3ccccc3C2C#N)cc1` (stereo not given), the growth is 109% in assay [1]; 67.4% in assay [2]; 100% in assay [3]; 86.9% in assay [4]; 90% in [5]; 99.9% in assay [6]. The growth in [7] is 99.2%; in assay [8], 96.8%; in [9], 93.7%; in assay [10], 116%.

Consider `COc1ccc2c(c1)OC(N)=C(C#N)C2c1cc(OC)c(OC)c(OC)c1` (stereo not given), for which the growth is -19.5% (active) in assay [1]; 7.08% (active) in assay [2]; 26.9% in [3]; 4.49% (active) in assay [4]; 38.7% in assay [5]; 22.8% in [6]. For the same compound, the growth was 4.98% (active) in [7], 4.42% (active) in assay [8], 68.2% in assay [9] and 5.11% (active) in assay [10].

As to `COc1cc2cc(Oc3ccc(NC(=O)Nc4ccc(Cl)c(C(F)(F)F)c4)cc3)c(C)nc2cc1OC`, the growth is 12.7% in assay [1]; -9.54% (active) in assay [2]; -23% (active) in assay [3]; -50.6% (active) in assay [4]; -33.4% (active) in [5]; -10.2% (active) in assay [6]. Moreover, the growth in [7] was -70.9% (active); in assay [8] it was -36.2% (active); in assay [9], -12.5% (active); in assay [10] it was -73.6% (active).

Consider `COc1ccc(-c2cc(-c3ccc(Cl)cc3)nc(SCCCCCCC(=O)NO)n2)cc1OC`, for which the growth was 82.4% in assay [1]; 36.1% in assay [2]; 42.5% in assay [3]; 70.8% in [4]; 57.5% in assay [5]; 91.9% in assay [6]. In addition, the growth was 77.1% in [7], 58.4% in assay [8], 72.1% in [9] and 44.4% in assay [10].

As to `O=C(Cn1cc(CO)nn1)Nc1nc2ccccc2s1`, the growth is 113% in assay [1]; 94.8% in assay [2]; 93.8% in [3]; 100% in assay [4]; 112% in assay [5]; 99% in assay [6]. The growth in assay [7] was 106%; in assay [8] it was 95%; in assay [9], 104%; in [10], 94.7%.

For `COc1cc(/C=C/c2cc(/C=C/c3ccc(O)c(OC)c3)n(C(=O)Nc3ccc(C)cc3)n2)ccc1O`, the growth in assay [1] was 2.02% (active); in [2] it was 2.29% (active); in assay [3], 17.3%; in assay [4], 19.9%; in assay [5], -47.5% (active); in assay [6] it was -11.5% (active). Moreover, the growth was 0.531% (active) in assay [7], 5.95% (active) in assay [8], 4.8% (active) in [9] and 2.3% (active) in [10].

As to `CN(C)CCCOc1ccc(OCCCN(C)C)c2c1C(=O)c1ccccc1C2=O`, the growth was 4.83% (active) in assay [1]; 7.12% (active) in assay [2]; -43% (active) in [3]; -20.5% (active) in assay [4]; -9.08% (active) in assay [5]; -4.36% (active) in [6]. Further, the growth in assay [7] was 14.4%; in [8], -1.42% (active); in assay [9], 5.21% (active); in assay [10] it was 1.61% (active).

Turning to `O=C(CCCCC(=O)Oc1c(Cl)cc(Cl)cc1[N+](=O)[O-])Oc1c(Cl)cc(Cl)cc1[N+](=O)[O-]`, the growth is 106% in assay [1]; 85.9% in assay [2]; 98.8% in [3]; 106% in [4]; 120% in [5]; 96.3% in [6]. Moreover, the growth in assay [7] was 97.2%; in assay [8], 100%; in assay [9], 99.5%; in assay [10], 103%.

In the case of `O=C1c2ccccc2C(=O)c2c1ccc(C(Br)Br)c2Cl`, the growth in [1] was 33.1%; in [2], -28.9% (active); in assay [3] it was -70.9% (active); in assay [4] it was -41.9% (active); in [5] it was 36.2%; in assay [6], -19.1% (active). Further, the growth in assay [7] is 90.5%; in assay [8] it was 69.9%; in [9], 100%; in assay [10] it was 10.7%.

As to `COc1cc2c(Nc3ccc(S(N)(=O)=O)cc3)ncnc2c(OC)c1OC`, the growth in assay [1] was 107%; in [2] it was 97.8%; in [3], 95%; in assay [4] it was 94.9%; in [5] it was 109%; in [6], 90.2%. The growth in [7] is 105%; in assay [8], 99.3%; in assay [9], 94.9%; in assay [10] it was 124%.

Regarding `COc1cc(NC(=O)Nc2cnc(Nc3ccc(N4CCOCC4)cc3)nc2Oc2cccc(OC)c2)cc(OC)c1`, the growth in assay [1] is 36.9%; in [2] it was 55.4%; in [3] it was 8.57% (active); in assay [4], 16.9%; in assay [5], -32.5% (active); in assay [6] it was 50%. For the same compound, the growth is 34.6% in assay [7], -68.4% (active) in [8], 48% in assay [9] and 45.2% in [10].
